From the supplement of paper PMC11417369 come the findings set out here.

± gives the standard deviation of the averaged measurements. Whole data set: some 25,000 sequences, median “ln(normalized median fluorescence intensity)” near 8.6, cut for the highest 2% near 10. The sample as a whole holds a higher share of the highest values than the screen did.

The subject of this assay is PfAP2-EXP AP2 domain (GST-tagged). The experiment in a line: gcPBM binding intensity (ln(normalized median fluorescence intensity)); higher = stronger DNA binding. The essentials: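 Binding of GST-tagged P. falciparum DNA-binding domains, expressed in E. coli and used at about 25 μg on average, was carried out for 1 h in 1× PBS containing 1% milk, 0.2 mg/ml BSA, 0.5% salmon testes DNA and 0.03% Triton X-100. The target was an Agilent 4 × 180k array of primer-extended double-stranded 36-bp intergenic genomic probes plus negative controls, read with Alexa488 anti-GST antibody at 488 nm. Binding intensity is the highest Masliner-normalised natural-log median intensity across replicate spots of either probe orientation.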
Take “GCACATCTATATGAAACACACATGGAAACATCTCTT [CACACA_site7793]”: the “gcPBM binding intensity (ln)” value amounted to 8.47 ± 0.35. In the case of “GAATATTCACATACTTGTACATATATATATATATAT [XGTACX_site7302]”, the “gcPBM binding intensity (ln)” value is 10.2 ± 0.68. Turning to “AAACAGAAGACATATACACACATACAAAAAAGTGCA [CACACA_site4699]”, the “gcPBM binding intensity (ln)” value came to 8.81 ± 0.33. Take “ACATTATATAAAATATGTACACATAAATAAATAAAT [XGTACX_site5031]”: the “gcPBM binding intensity (ln)” value was 8.73 ± 0.41. For “TATTTTACTTTAAAAATGGAAAAAAAAAAGAATATT [CACACA_negctrl_site1360]”, the “gcPBM binding intensity (ln)” value was found to be 8.38 ± 0.47.

Turning to “ATATAAAAAAAAAATTGTACAAAAATATATACATAT [XGTACX_site469]”, the “gcPBM binding intensity (ln)” value was determined as 8.53 ± 0.42.

For “AGTATATATACACAAGGGGAATACATATACAAAATT [TGCATGCA_negctrl_site244]”, the “gcPBM binding intensity (ln)” value was 8.89 ± 0.39. For “AAATAACAAATTTTTAAAATGTATATATATATATAT [TGCATGCA_negctrl_site219]”, the “gcPBM binding intensity (ln)” value amounted to 10.2 ± 0.74. In the case of “TAAAAGGATACATATACACACATATATATATATATA [CACACA_site2791]” it was 10.2 ± 0.42; in that of “TCATAAATATGAAAAAGTACAAAGGTAGATTTTGAA [XGTACX_site4535]”, 8.48 ± 0.3.

With “AAAAAATTATAAAAGTGTACATATATATATATATAT [XGTACX_site154]”, the “gcPBM binding intensity (ln)” value is 10 ± 0.38. In the case of “CATATTTTATTATATACATGCAATTTTAATATATAT [TGCATGCA_site544]” it was 8.59 ± 0.25. Take “AAAAAAAAAAAAAAAACACACATATATATATATATA [CACACA_site2436]”: the “gcPBM binding intensity (ln)” value turned out to be 10.4 ± 0.11. “AAAATTAAAAATTACTGTACGTATTAGAGAATAAAT [XGTACX_site2567]”: the “gcPBM binding intensity (ln)” value is 8.53 ± 0.32.

For “TGTAGTCTGGAGAAAAGTACATAGTATCTGGTAACC [XGTACX_site2025]”, the “gcPBM binding intensity (ln)” value stood at 8.62 ± 0.38.

For “AATATAATATAATGCACACATAAAACAAAAAAAAAA [CACACA_site3012]”, the “gcPBM binding intensity (ln)” value turned out to be 8.82 ± 0.47. Regarding “TATATCTGTATCATTACACACATGTATACTTATTTG [CACACA_site6134]”, the “gcPBM binding intensity (ln)” value was 8.74 ± 0.43. The figure for TGAAGGATATATTCCGTGCACATATAAATATATACA is 8.735 ± 0.007. Turning to “TTTTATAAAGAACACAGACACACAAAGAAAGAACCA [CACACA_site4174]”, the “gcPBM binding intensity (ln)” value came out at 9.02 ± 0.6. For the sequence “TACACATACAGACATACACACATACACATATACACA [CACACA_site6918]”, the “gcPBM binding intensity (ln)” value was 8.66 ± 0.38. In the case of “TATTATAGTATATATTGTACATATATATATTTTTTA [XGTACX_site8831]”, the “gcPBM binding intensity (ln)” value was 8.35 ± 0.37. The figure for “ATATAATAATTGTACACATGCACACACAAATATTAT [TGCATGCA_site204]” is 8.9 ± 0.29; for “AAATAGAGAAATACAAGTACATATCAAACCAATCTA [XGTACX_site2756]” it is 8.52 ± 0.42; for “TAAATAAGTATTACTAGTACACACAAGTTGTTAATC [XGTACX_site7074]” it is 8.57 ± 0.28. As to “TTGTTCTTTCAAATTATACACACCAAAAAAAAAAAA [CACACA_site3070]”, the “gcPBM binding intensity (ln)” value was found to be 8.53 ± 0.4. In the case of “TATATATATATATATACACACATACATATATATATT [CACACA_site8185]”, the “gcPBM binding intensity (ln)” value turned out to be 10.1 ± 0.4.

With “TCCTTTTTTAAAAGTTGTACATTATTGTTATTTGTT [XGTACX_site4686]”, the “gcPBM binding intensity (ln)” value came out at 8.65 ± 0.3. In the case of “TGGTATATAAAACACACACACATATGTATTTATATA [CACACA_site4665]”, the “gcPBM binding intensity (ln)” value was determined as 8.54 ± 0.38. As to “AAACTTTTTTTAAAAACACACATATATATTTATATA [CACACA_site4092]”, the “gcPBM binding intensity (ln)” value came to 8.36 ± 0.41.

For the sequence “CACAAATAAATACATACACACATATATACTCATATA [CACACA_site4379]”, the “gcPBM binding intensity (ln)” value amounted to 8.37 ± 0.49. The figure for “TATATATATTTATGTACACACACACCGATAAATAAA [CACACA_site4404]” is 8.91 ± 0.48. The figure for “TTTTTTCTTTTTTTTTGTACATATAATATTTATGTT [XGTACX_site302]” is 8.62 ± 0.4.

Regarding “AGAAAAGAGAGAAAAACATGCACATGATATTATAAA [TGCATGCA_site120]”, the “gcPBM binding intensity (ln)” value was 8.62 ± 0.53. For the sequence “CATATTCCCCCCCACACACACACACGCATACATACC [CACACA_site7148]”, the “gcPBM binding intensity (ln)” value was 11.1 ± 0.19. Turning to “AAAAAAAACGGACACACACACATACCCATACATACA [CACACA_site5574]”, the “gcPBM binding intensity (ln)” value was found to be 8.78 ± 0.49. In the case of “GTACACATATAGTAATAATTTTATTATATTTTTTTG [CACACA_negctrl_site843]” it was 8.46 ± 0.3; in that of “TAAACCAAAAAAAGTAGTACAAATATTATAAAAAAA [XGTACX_site8497]”, 8.69 ± 0.39; in that of “CATAAATACATACATACACACATATATATATATATA [CACACA_site2106]”, 10.2 ± 0.41. As for “AACTTACTTGGACATACACACATATATATATATATA [CACACA_site2978]”, the “gcPBM binding intensity (ln)” value came out at 10.2 ± 0.44.

In the case of “ATAAAATTTTATATGGGTACATAATATAATATATAT [XGTACX_site8160]”, the “gcPBM binding intensity (ln)” value was 8.84 ± 0.41. The figure for “ATAAAAAAAAATATATGTACATATATAAATTGATAT [XGTACX_site7409]” is 8.73 ± 0.42. For the sequence “TTATTTAACGTATTCTCACACATATATATATATAAT [CACACA_site5226]”, the “gcPBM binding intensity (ln)” value came to 8.64 ± 0.42. The figure for “AAGAACAGAACGTACACACACATATATATATATATA [CACACA_site3457]” is 10.2 ± 0.23. In the case of “ATTTTTTCATATTCTACACACGTGAACAAATGTGTC [CACACA_site3007]” it was 8.69 ± 0.36.
